Our source for the composite z-score and z-score values is PubChem BioAssay.

Activity calls are given as the source filed them.

Assay [1] concerns PRMT1 (protein arginine N-methyltransferase 1). In words: PRMT1 binders on small-molecule microarrays, primary screen, biochemical, small-molecule microarray, 635 nm fluorescence (AID 1088).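 Also: binding of Prmt1 protein to compounds spotted on small-molecule microarray slides.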 The settings on record: small-molecule microarray binding, higher = more signal.
Assay [2] in a line: yeast growth modulation, basal conditions, primary screen, YJM789 clinical isolate, OD600, 24 h (AID 1089).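 Also: growth of clinical yeast isolate S. cerevisiae YJM 789 seeded 1000 cells per well; test concentration not given here.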 The settings on record: S. cerevisiae YJM789 growth, higher = more signal, called active from +8 up or from −8 down.
Assay [3] in a line: fission yeast growth modulation, primary screen, strain 972, OD600, 24 h, no modulator (AID 1090).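 Also: basal condition with compound alone and no growth modifier present; test concentration not given here.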 The settings on record: S. pombe 972 growth, higher = more signal, called active from +8 up or from −8 down.
A short description of assay [4]: S. cerevisiae growth modulation with rapamycin, primary screen, strain BY4716, OD600, 96 h (AID 1091). Also: test concentration not given here. The settings on record: higher = more signal, called active from +8 up or from −8 down.
In assay [5] the target is Torsin-1A-interacting protein 2 (Homo sapiens) (UniProt Q8NFQ8). The experiment in a line: LULL1 binders on small-molecule microarray, primary screen, cell lysate, human LULL1 lysate, 635/667 nm fluorescence (AID 1092).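 Also: probe is lysate of COS7 cells overexpressing human LULL1; score merges per-feature 667 nm fluorescence with signal-to-noise.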 The settings on record: hLULL1 lysate binding, 635 nm fluorescence, higher = more signal.
A short description of assay [6]: E. coli growth modulation, two-sided OD650, primary screen, E. coli filamentation project, strain DRC41, 24 h (AID 1093).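 Also: MC1000 strain lacking acrAB efflux and sulA so SOS filamentation is blocked; test concentration not given here.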 The settings on record: OD650, 24 h, higher = more signal, called active from +8 up or from −8 down.
Assay [7] is described as follows: small-molecule microarray binders of probe aLefty2, primary screen, biochemical, biotinylated probe, 635/667 nm fluorescence (AID 1094).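 Also: score merges spot fluorescence near 667 nm with spot signal-to-noise ratio.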 The settings on record: higher = more signal.
Assay [8] deals with Noggin (protein binding on small-molecule microarray). In words: Noggin binders on small-molecule microarray, primary screen, biochemical, 635/667 nm fluorescence (AID 1095).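 Also: score merges 667 nm feature fluorescence with signal to noise over triplicate slides.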 The settings on record: 635 nm fluorescence, higher = more signal.
The target of assay [9] is Neurogenic locus notch homolog protein 3 (Homo sapiens) (UniProt Q9UM47). The experiment in a line: NOTCH3 binders on small-molecule microarray, primary screen, biochemical, 635/667 nm fluorescence (AID 1096). The settings on record: NOTCH3 binding, 635 nm fluorescence, higher = more signal.
A short description of assay [10]: small-molecule microarray binders of probe aEGFR, primary screen, biochemical, biotinylated probe, 635/667 nm fluorescence (AID 1097).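 Also: probe is a biotinylated anti-EGFR antibody binding compounds printed on slides; score combines fluorescence near 667 nm and signal to noise of each spot.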 The settings on record: higher = more signal.

Chain of Torsin-1A-interacting protein 2 (Homo sapiens) (Q8NFQ8 whole entry, looked up): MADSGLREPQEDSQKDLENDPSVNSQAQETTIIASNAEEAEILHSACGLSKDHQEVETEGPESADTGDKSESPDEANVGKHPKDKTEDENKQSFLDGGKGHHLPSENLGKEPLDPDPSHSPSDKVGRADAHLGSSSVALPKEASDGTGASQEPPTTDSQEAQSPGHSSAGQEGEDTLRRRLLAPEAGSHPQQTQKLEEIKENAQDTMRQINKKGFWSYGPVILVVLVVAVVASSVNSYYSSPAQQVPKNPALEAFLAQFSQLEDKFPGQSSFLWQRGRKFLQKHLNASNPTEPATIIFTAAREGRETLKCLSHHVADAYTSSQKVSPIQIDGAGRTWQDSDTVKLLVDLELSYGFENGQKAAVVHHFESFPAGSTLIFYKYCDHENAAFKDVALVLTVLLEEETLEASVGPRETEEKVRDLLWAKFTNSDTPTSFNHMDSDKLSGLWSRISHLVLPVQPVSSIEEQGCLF
Chain of Neurogenic locus notch homolog protein 3 (Homo sapiens) (Q9UM47 whole entry, looked up): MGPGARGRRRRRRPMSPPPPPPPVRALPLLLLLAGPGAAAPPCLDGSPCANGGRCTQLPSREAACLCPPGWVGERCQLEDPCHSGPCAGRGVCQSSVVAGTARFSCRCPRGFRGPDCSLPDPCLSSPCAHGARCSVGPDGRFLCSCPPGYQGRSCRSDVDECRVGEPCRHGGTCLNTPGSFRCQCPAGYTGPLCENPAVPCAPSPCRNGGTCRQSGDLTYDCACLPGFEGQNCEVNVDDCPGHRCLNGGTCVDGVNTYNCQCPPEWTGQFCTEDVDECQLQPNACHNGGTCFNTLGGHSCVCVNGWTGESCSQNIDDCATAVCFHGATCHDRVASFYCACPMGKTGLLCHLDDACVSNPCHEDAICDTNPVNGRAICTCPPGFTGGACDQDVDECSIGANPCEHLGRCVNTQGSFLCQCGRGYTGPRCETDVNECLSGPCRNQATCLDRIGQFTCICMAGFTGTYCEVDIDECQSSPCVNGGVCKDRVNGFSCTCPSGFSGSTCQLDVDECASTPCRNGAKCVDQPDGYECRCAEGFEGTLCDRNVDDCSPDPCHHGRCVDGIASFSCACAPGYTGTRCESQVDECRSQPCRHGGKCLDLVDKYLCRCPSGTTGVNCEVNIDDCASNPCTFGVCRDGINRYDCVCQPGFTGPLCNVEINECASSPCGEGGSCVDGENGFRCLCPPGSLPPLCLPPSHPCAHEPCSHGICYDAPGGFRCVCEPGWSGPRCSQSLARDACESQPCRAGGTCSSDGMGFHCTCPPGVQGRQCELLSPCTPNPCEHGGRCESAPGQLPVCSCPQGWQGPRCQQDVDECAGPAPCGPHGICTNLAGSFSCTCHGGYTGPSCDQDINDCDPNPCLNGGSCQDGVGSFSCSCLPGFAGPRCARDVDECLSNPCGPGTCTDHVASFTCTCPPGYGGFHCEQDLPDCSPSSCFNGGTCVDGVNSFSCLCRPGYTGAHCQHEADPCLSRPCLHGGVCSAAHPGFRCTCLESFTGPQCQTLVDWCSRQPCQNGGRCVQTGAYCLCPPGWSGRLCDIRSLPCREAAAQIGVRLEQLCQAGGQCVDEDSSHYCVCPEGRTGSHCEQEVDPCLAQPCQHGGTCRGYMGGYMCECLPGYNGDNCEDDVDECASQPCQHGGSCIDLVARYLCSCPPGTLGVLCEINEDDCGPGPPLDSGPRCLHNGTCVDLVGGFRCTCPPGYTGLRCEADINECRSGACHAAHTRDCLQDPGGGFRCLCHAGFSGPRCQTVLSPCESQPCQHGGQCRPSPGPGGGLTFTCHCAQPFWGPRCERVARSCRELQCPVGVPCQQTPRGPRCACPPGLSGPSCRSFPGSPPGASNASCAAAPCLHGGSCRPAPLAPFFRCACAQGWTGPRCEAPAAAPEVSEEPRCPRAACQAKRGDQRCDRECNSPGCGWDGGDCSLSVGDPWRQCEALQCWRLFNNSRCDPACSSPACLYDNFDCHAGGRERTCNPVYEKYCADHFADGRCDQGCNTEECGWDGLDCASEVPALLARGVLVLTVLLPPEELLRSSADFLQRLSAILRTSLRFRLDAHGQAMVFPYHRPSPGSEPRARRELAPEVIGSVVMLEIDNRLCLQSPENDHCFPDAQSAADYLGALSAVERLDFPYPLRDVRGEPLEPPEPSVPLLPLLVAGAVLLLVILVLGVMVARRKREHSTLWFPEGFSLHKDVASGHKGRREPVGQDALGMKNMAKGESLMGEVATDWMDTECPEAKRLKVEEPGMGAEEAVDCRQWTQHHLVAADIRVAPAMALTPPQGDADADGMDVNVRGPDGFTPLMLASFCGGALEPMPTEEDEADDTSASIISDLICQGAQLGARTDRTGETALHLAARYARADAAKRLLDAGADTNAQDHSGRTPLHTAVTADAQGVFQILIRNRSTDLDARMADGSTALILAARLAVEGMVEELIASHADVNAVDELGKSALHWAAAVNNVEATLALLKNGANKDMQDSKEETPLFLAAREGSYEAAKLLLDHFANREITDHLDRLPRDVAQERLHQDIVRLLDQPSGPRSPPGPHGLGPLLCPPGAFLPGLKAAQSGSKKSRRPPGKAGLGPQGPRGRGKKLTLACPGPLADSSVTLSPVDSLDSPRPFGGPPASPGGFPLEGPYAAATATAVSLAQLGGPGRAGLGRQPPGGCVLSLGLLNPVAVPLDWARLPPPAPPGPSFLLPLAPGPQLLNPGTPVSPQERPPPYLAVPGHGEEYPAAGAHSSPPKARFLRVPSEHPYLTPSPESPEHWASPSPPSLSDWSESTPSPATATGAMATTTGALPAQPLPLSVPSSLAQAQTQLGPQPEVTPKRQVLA

`COC(=O)[C@@]1(Cc2ccc(F)cc2)[C@H]2c3cc(C(=O)N4CCCC4)n(Cc4ccc(C(F)(F)F)nc4)c3C[C@H]2CN1C(=O)c1ccccc1`: the composite z-score amounted to 0.428 in assay [1]; 2.29 in assay [5]; 0.67 in assay [7]; 0.373 in assay [8]; 1.03 in assay [9]; 0.188 in assay [10]. For the same compound, the z-score in assay [2] is -0.368 (inactive); in assay [3], 1.17 (inactive); in assay [4] it was 3.82 (inactive); in [6], -0.293 (inactive).
Regarding `Cc1ccc(S[C@]2(C(=O)NCc3ccccc3)CC(=O)N(Cc3ccccc3C(F)(F)F)[C@@H]2c2ccc(CO)cc2I)cc1`, the composite z-score in assay [1] was 1.3; in [5], 1.93; in [7] it was -0.0593; in assay [8], -0.86; in [9], -0.582; in assay [10], -0.282. Further, the z-score is -1.53 (inactive) in assay [2], -4.08 (inactive) in [3], 0.899 (inactive) in assay [4] and 0.322 (inactive) in assay [6].
As for `CC(C)(C)OC(=O)CC[C@@]1(C(N)=O)N=C(c2ccc(OCCCO)cc2)O[C@@H]1c1ccccc1CN=[N+]=[N-]`, the composite z-score in assay [1] was -0.319; in [5] it was 2.86; in assay [7], 0.669; in assay [8] it was 0.324; in [9], 0.851; in assay [10] it was 0.756. Moreover, the z-score in [2] was 0.689 (inactive); in [3], -0.477 (inactive); in [4] it was -0.132 (inactive); in assay [6], 0.035 (inactive).
Turning to `C[N+](C)(C)CCCC[C@@H]1NC(=O)[C@H]2C[C@@H](C(=O)NCCCCCN)[C@@H](c3ccc(O)cc3)N2C1=O`, the composite z-score in [1] stood at 1.54; in [5], 3.06; in [7], 0.0829; in assay [8], 1.57; in [9], 1.11; in assay [10] it was 0.152. Also, the z-score in assay [2] is -0.407 (inactive); in assay [3], -2.01 (inactive); in [4] it was -1.2 (inactive); in assay [6] it was -0.162 (inactive).
Regarding `COc1c(C)cc(-c2cc3c(c(CCc4ccccc4)n2)[Si](C(C)C)(C(C)C)O[C@H]3c2ccccc2)cc1C`, the composite z-score was -0.848 in assay [1]; 0.0198 in assay [5]; -0.0519 in [7]; 0.108 in assay [8]; 0.24 in [9]; -0.162 in assay [10]. Further, the z-score was 0.864 (inactive) in assay [2], 0.307 (inactive) in assay [3], 33.1 (active) in assay [4] and -0.899 (inactive) in assay [6].
As for `CCCCC=C[C@@H](NC(=O)C(C)(C)C)c1ccccc1`, the composite z-score was 0.956 in [1]; 1.08 in assay [5]; 0.0769 in assay [7]; -0.0096 in assay [8]; 1.11 in assay [9]; 0.313 in [10]. Moreover, the z-score is 0.924 (inactive) in assay [2], 1.84 (inactive) in assay [3], 4.33 (inactive) in assay [4] and -1.46 (inactive) in assay [6].
For `C=CCNC(=O)[C@H]1[C@@H]2C(=O)O[C@@H](c3ccccc3)[C@@H](c3ccccc3)N2[C@@H](c2ccc(O)cc2)[C@]12C(=O)N(C(=O)OCCOC)c1ccc(C#Cc3ccc(OC)cc3)cc12`, the composite z-score in assay [1] was 1.42; in assay [5], 2.23; in assay [7] it was -0.0302; in [8] it was 0.44; in assay [9] it was 0.892; in [10] it was 0.0219. The z-score in assay [2] is 0.622 (inactive); in assay [3], 0.074 (inactive); in assay [4], 1.66 (inactive); in assay [6] it was -0.866 (inactive).
Turning to `C=CCNC(=O)[C@H]1[C@@H]2C(=O)O[C@@H](c3ccccc3)[C@@H](c3ccccc3)N2[C@@H](c2ccc(OCCO)cc2)[C@]12C(=O)N(C(=O)OCCOC)c1ccc(C#CCC(C(=O)OC)C(=O)OC)cc12`, the composite z-score in assay [1] was 1.54; in [5], 3.45; in assay [7], 0.771; in assay [8], 1.42; in [9], 1.08; in [10], 0.315. The z-score in [2] is 2.06 (inactive); in assay [3] it was 1.07 (inactive); in assay [4] it was 6.82 (inactive); in assay [6], -0.0319 (inactive).
For the compound `CCN1C(=O)C2CC(=O)C3C(CN(S(=O)(=O)c4ccc(C)cc4)C3c3ccc(C)cc3)C2C1=O` (stereo not given), the composite z-score in assay [1] was 0.751; in assay [5], 2.75; in [7], -0.0176; in [8] it was -0.841; in [9] it was 0.627; in assay [10] it was -0.0089. The z-score is -0.01 (inactive) in [2], 0.616 (inactive) in assay [3], 0.627 (inactive) in assay [4] and 0.398 (inactive) in assay [6].
Turning to `CN1C(=O)C2CC=C(C3=CCO[C@@H]3[C@H]3CCCN3S(=O)(=O)c3ccccc3[N+](=O)[O-])CC2C1=O` (stereo not given in full), the composite z-score in assay [1] was 0.0659; in assay [5], 0.283; in assay [7], -0.203; in [8] it was -0.194; in assay [9], 0.01; in assay [10], -0.171. In addition, the z-score in assay [2] is -0.0649 (inactive); in assay [3], -0.706 (inactive); in [4], -0.0153 (inactive); in [6], -0.66 (inactive).
With `CN1C(=O)C2C(C1=O)C1C=C(CCCO)C2C(C2CC2)N1C` (stereo not given), the composite z-score in assay [1] was 0.74; in [5], 2.52; in [7], -0.0812; in assay [8] it was -0.21; in assay [9], -0.312; in [10], -0.0922. The z-score is -1.39 (inactive) in assay [2], -0.339 (inactive) in [3], -0.517 (inactive) in [4] and -0.797 (inactive) in [6].
Regarding `COC(=O)c1c2oc(c1C(=O)OC)C(=O)N[C@H](Cc1ccccc1)Cn1cc(nn1)C1(CCCCC1)NC(=O)N[C@H](CO)CC2`, the composite z-score is 0.286 in assay [1]; 1.46 in assay [5]; -0.124 in assay [7]; 0.292 in [8]; -0.147 in assay [9]; -0.158 in assay [10]. Besides, the z-score was 1.92 (inactive) in assay [2], -0.261 (inactive) in [3], -0.691 (inactive) in assay [4] and 2.01 (inactive) in [6].
For the compound `CCCCN1CC=CC23O[C@@H]4/C=C\CCC(C)OC(=O)C4[C@H]2C(=O)N(CCO)[C@@H]3C1=O` (stereo not given in full), the composite z-score in assay [1] was -0.314; in assay [5] it was 3.4; in assay [7] it was 0.0469; in [8] it was -0.19; in assay [9], -0.342; in assay [10], -0.157. In addition, the z-score in assay [2] is -1.64 (inactive); in assay [3], -1.02 (inactive); in assay [4], -1.2 (inactive); in assay [6] it was 2.26 (inactive).
Turning to `COC(=O)[C@@]1(Cc2ccc(F)cc2)[C@H]2c3cc(C(=O)N4CCCC4)n(Cc4ccc(OC(F)(F)F)cc4)c3C[C@H]2CN1C(=O)c1ccccc1`, the composite z-score is -1.08 in assay [1]; 2.1 in assay [5]; -0.0238 in assay [7]; -1.2 in assay [8]; -1.23 in assay [9]; -0.0472 in [10]. The z-score is 0.646 (inactive) in assay [2], 0.693 (inactive) in assay [3], -0.16 (inactive) in assay [4] and -1.01 (inactive) in assay [6].
